This is a sample that favours compounds with a hit; in the whole collection about 13% have one here.
RAM inhibit – yeast RAM network inhibition; S. cerevisiae dse1pr::URA3 reporter, 5-FOA growth OD615, 2 d; analog-sensitive cbk1-as2 kinase mutant strain; 190,000 compounds, 1.8% hits; inhibition, % at 50 µM; AID 868;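 active means inhibition above a set limit, 3 SD over mean compound inhibition, cut at about 8.4% in these data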;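 further: inhibition rescues growth on 5-FOA so higher OD means more RAM inhibition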
CHOP inh – blocks CHOP induction under ER stress. CHO-K1 CHOP-promoter luciferase, tunicamycin-induced, 15-18 h. inhibition, % at 10 µM. 220,000 compounds, 3.8% hits. AID 2732;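 active means compounds that reduced the stress-induced luciferase reporter signal by more than about 70% of percent inhibition, limit read from the data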
Lmaj promast – reduces viability of Leishmania major promastigotes. resazurin fluorescence viability. inhibition, % at 10 µM. 200,000 compounds, 9% hits; in the data active means inhibition above about 50%;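 further: promastigotes grown with compound for 44 hours at 28 °C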
WT yeast gro inh – growth inhibition of WT yeast, mitochondrial fusion screen; mitochondrial fusion phenotypic screen, WT strain; inhibition, % at 10 µM; 190,000 compounds, 2.1% hits; AID 1362; in the data active means inhibition above about 58%; tested in S. cerevisiae
Numbers stand for hits; - = inactive; . = no result given.

SMILES | RAM inhibit | CHOP inh | Lmaj promast | WT yeast gro inh
Cc1cccc(CCNC(=O)c2cc(=O)[nH]c3ccc(Br)cc23)c1 | - | 73 | - | -
Cc1cccc(NC(=O)c2ccc(COc3ccc4ccccc4c3)o2)n1 | - | - | - | -
COc1ccc(-c2ccc(C3C(C#N)=C(N)Oc4n[nH]c(C)c43)o2)cc1 (stereo unspecified) | - | - | 71 | -
CN(c1ccccc1)S(=O)(=O)c1cccc(NC(=O)CSc2nnc(N)s2)c1 | - | - | 78 | -
Cc1ccc(C(=O)N/N=C2\CC3CC=CC23)c(C)c1 (stereo unspecified) | - | - | - | -
Cc1onc(-c2ccccc2)c1C(=O)NNC(=S)NC(=O)/C=C/c1cccs1 | - | - | - | -
CCOC(=O)C1CCN(C(=O)COc2ccc(Br)cc2C)CC1 | - | - | - | -
O=C(/C=C/c1ccccc1)NC(NC(=S)Nc1ccc(Cl)cc1Cl)C(Cl)(Cl)Cl (stereo unspecified) | - | 81 | 59 | -
C/C(=N\NC(N)=O)c1ccccc1Cl | . | - | . | .
Cc1cc(/C=C2/C(=O)NN(c3ccccc3)C2=O)c(C)n1-c1ccc(O)cc1 | 9.9 | - | - | -
O=C(Nc1cc(C(F)(F)F)ccc1Cl)C1CCN(c2nnc(-n3cccc3)s2)CC1 | - | 83 | - | -
COc1cc(/C=N/NC(=O)c2ccc(CSc3nc4ccccc4[nH]3)cc2)ccc1O | - | - | - | -
CCCCCc1c(C)nc(Nc2nc(C)c3cc(OC)ccc3n2)[nH]c1=O | - | 90 | 99 | -
Cc1nc2ccc(NC(=O)Cc3cccc(F)c3)cc2s1 | - | - | 62 | -
C/C(=N\NC(=O)c1ccc(Cl)c(S(=O)(=O)Nc2ccccc2Cl)c1)c1ccncc1 | - | - | - | -
COc1ccc(Oc2ccc(/C=N/NC(=O)c3cccnc3)cc2[N+](=O)[O-])cc1 | - | - | - | -
O=C(c1coc(=O)c(Br)c1)N1CCC(C(O)(c2ccccc2)c2ccccc2)CC1 | . | - | . | .
CC(C)c1csc(CN2CCN(Cc3ccc(F)c(F)c3)C(CCO)C2)n1 (stereo unspecified) | - | - | 70 | -
Fc1cccc(CO/N=C/c2c(-c3ccccc3)nc3ccc(Cl)cn23)c1 | 9.1 | - | - | -
CC(=O)Oc1c(Cl)cc(Cl)cc1/C=C/c1ccc2ccccc2n1 | - | - | - | 83
O=C(/C=C/c1ccc(Cl)cc1)Nc1ccc(CN2CCOCC2)cc1 | - | - | 82.4 | -
Cc1ccc(SCC(=O)Nc2cc([N+](=O)[O-])ccc2O)cc1 | - | - | - | -
O=[N+]([O-])c1ccc(/C=N/Nc2nc(N3CCCC3)nc(N3CCCC3)n2)o1 | - | - | 99.3 | -
CCCc1cc(C(N)=O)c(NC(=O)c2cc(C)on2)s1 | - | - | 55 | -
Cc1ccc(SCc2c(C#N)c3ccccc3n2C)cc1 | 8.7 | - | - | -
SMILES | RAM inhibit | CHOP inh | Lmaj promast | WT yeast gro inh
Cc1ccc(C(=O)N/C(=C/c2ccco2)C(=O)OCN2C(=O)c3ccccc3C2=O)cc1 | - | - | 61 | -
COC(=O)Cn1cc(/C=C(/C#N)C(=O)N2CCOCC2)c2ccccc21 | - | - | - | -
CCn1cc(-c2csc(N)n2)c(C)n1 | - | - | - | -
NC(=O)c1ccsc1NC(=O)c1coc2ccccc2c1=O | - | - | - | -
CCCCCNCc1cccc(Br)c1 | - | - | 75 | -
CCOC(=O)c1c(CN2CCN(c3ccccc3)CC2)oc2ccc(O)cc12 | - | 81 | - | -
CNC(=S)N(Cc1ccc(OC)cc1)Cc1cc2cc(C)ccc2[nH]c1=O | 8.5 | - | - | -
COc1ccccc1NS(=O)(=O)c1ccc(C)c(NC(=O)NC2CCCCC2)c1 | - | - | 100.2 | -
COc1ccc(C=O)cc1Cn1c(C)cc(C)c(C#N)c1=O | - | - | - | -
Cc1cc(C)nc(N/N=C/C2=C(O)CC(c3ccc(F)cc3)CC2=O)n1 (stereo unspecified) | . | 75 | . | .
CN1CC(=O)N(CC(=O)Nc2cccc(S(=O)(=O)N3CCOCC3)c2)C1=O | - | - | - | -
COc1ccc(CNCCc2ccccc2)cc1OCC(N)=O | - | - | - | -
Cc1ccc(CNc2ccc(N3C(=O)CC(C)C3=O)cc2[N+](=O)[O-])cc1 (stereo unspecified) | - | - | - | -
Cc1cc(C(=O)N/N=C/c2ccc([N+](=O)[O-])s2)n[nH]1 | . | - | . | .
O=C(Nc1ncc(Cc2cccc(Cl)c2)s1)c1ccc([N+](=O)[O-])cc1 | - | 76 | - | -
CCOc1nc(SCCOc2ccc(C)cc2)nc(N(C)C)n1 | - | - | - | -
CCCN(CCC)C1Sc2ccc(C(=O)OC)cc2NC1=O (stereo unspecified) | - | 82 | - | .
CCCCOc1ccc(C(=O)N/C(=C\c2cccc([N+](=O)[O-])c2)C(=O)OC(C)C)cc1 | 8.8 | - | - | -
COc1ccc(CCN=C(NS(=O)(=O)c2ccc(Cl)cc2)c2ccccc2)cc1 | - | - | 66 | -
Cc1ccnc(NC(=O)c2cccc(NS(=O)(=O)c3ccccc3C)c2)c1 | - | - | 91 | -
C=CCn1c(Cc2cccs2)nnc1SC/C=C/c1ccccc1 | - | - | - | -
Cc1ccc(S(=O)(=O)NCCC(c2ccc(F)cc2)c2ccco2)cc1 (stereo unspecified) | 11 | - | 56 | -
Cc1cc(C(=O)Nc2ccc(S(=O)(=O)N3CCCC3)cc2)cs1 | - | - | 73 | -
O=c1cc(N2CCCCCC2)[nH]c(=O)n1-c1ccccc1Cl | - | - | - | -
Cn1c(=O)oc2cc(S(=O)(=O)N3CCC(C(=O)NCc4ccc(F)cc4)CC3)ccc21 | - | - | - | -
SMILES | RAM inhibit | CHOP inh | Lmaj promast | WT yeast gro inh
COc1cccc(N(CC(=O)NCc2ccco2)C(=O)CCC(=O)Nc2nccs2)c1 | . | - | . | .
CC(C)CCNC(=S)Nc1ccccc1F | - | - | 52 | -
Cc1ccc(CN2CC(C(=O)Nc3cccc(S(=O)(=O)N4CCCCC4)c3)CC2=O)cc1 (stereo unspecified) | - | - | - | -
Cc1ccc(C(=O)O/N=C2\CCCc3ccccc32)cc1 | - | - | - | -
COc1ccc(-c2[nH]n(-c3ccc([N+](=O)[O-])cc3)c(=O)c2C=NCc2ccc(F)cc2)cc1 | - | - | - | -
CCc1sc(NC(=O)C(C)C)nc1-c1ccccc1 | - | - | - | -
O=C(CSc1cccc[n+]1[O-])c1cc2ccccc2o1 | - | - | 95 | -
Cc1cc(C)nc(NC(=O)c2ccc([N+](=O)[O-])o2)n1 | - | - | 55.8 | -
COC(=O)/C(=C/c1ccco1)NC(=O)c1ccco1 | - | - | 80 | -
Cc1ccccc1-c1oc(C)c(C)[n+]1[O-] | - | - | - | -
Cc1c(Nc2nc3ccccc3nc2N2CCN(c3ccccc3)CC2)c(=O)n(-c2ccccc2)n1C | - | - | 53 | -
